Experimental data reported in PubChem BioAssay AID504339 (National Center for Advancing Translational Sciences (NCATS), 2011).
The campaign covered roughly 390,000 compounds. About 17,000 (4.4%) were called active. Inconclusive results (about 8%) are left out. Calls follow the shape of the dose curve; as a rule, active = well fitted inhibition curve with a large enough effect; inconclusive = small, poorly fitted or top-dose-only effect; inactive = no such curve, though single readings can be large or run the other way. What follows is part of a selection rich in actives, with near analogues and random picks from the rest.

target: Lysine-specific demethylase 4A (Homo sapiens) (UniProt O75164); assay: qHTS Assay for Inhibitors of JMJD2A-Tudor Domain; details: AlphaScreen JMJD2A-Tudor / H3K4me3 peptide binding; series mostly up to 114 µM; activity change, negative = inhibition: at the top concentration; also: nearly all actives have a fitted effect of over 50% in size
% is scaled to controls: 0 for no effect and ±100 for the full control effect; potency is read from the fitted curve at half-maximal effect.

Lysine-specific demethylase 4A (Homo sapiens), sequence (O75164 whole entry, looked up, the tested form may be a part): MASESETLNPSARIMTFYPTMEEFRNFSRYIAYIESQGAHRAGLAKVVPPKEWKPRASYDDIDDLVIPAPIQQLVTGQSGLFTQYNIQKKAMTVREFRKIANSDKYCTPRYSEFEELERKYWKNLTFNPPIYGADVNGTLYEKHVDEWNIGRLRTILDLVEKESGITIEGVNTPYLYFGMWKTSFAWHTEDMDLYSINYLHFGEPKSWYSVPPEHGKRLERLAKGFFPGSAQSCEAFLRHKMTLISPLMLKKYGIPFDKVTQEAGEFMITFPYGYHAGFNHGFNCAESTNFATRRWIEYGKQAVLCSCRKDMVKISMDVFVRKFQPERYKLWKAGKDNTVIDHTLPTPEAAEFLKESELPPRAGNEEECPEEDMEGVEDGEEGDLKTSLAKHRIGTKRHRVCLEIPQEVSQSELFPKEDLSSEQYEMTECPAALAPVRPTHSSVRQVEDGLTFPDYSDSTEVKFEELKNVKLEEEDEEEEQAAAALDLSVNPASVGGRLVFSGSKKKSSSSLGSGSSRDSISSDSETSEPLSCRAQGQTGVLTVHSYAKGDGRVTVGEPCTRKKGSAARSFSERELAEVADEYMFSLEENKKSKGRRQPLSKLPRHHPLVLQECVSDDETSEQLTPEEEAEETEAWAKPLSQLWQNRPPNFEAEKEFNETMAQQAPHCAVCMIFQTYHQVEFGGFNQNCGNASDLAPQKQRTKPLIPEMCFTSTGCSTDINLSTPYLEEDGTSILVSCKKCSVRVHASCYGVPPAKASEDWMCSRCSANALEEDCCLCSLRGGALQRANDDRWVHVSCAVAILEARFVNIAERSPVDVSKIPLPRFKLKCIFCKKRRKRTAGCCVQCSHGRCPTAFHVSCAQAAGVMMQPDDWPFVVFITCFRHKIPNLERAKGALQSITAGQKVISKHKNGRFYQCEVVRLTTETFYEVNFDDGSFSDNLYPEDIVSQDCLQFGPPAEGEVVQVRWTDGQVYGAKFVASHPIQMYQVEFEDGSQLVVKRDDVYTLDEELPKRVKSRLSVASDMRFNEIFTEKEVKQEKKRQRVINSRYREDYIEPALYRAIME

SMILES	activity change, negative = inhibition	Potency
CN(C)CCCn1c(SCc2ccc(Cl)cc2)nnc1-c1ccncc1	–	20 µM (active)
O=C(COc1ccccc1F)Nc1nc(-c2ccccn2)cs1	–	79.4 µM (active)
CCn1c(C(=O)Nc2cc(Cl)ccc2C)cc2sc(Cl)cc21	4.73% (inactive)	–
CSc1ccc(S(=O)(=O)NCc2ccc(Cl)cc2)cc1	14.7% (inactive)	–
CCOC(=O)CC1C(=O)NCCN1c1nc2c(C)cccn2c(=O)c1/C=C1\SC(=S)N(C(C)CC)C1=O (stereo not drawn)	-31.1% (inactive)	–
CC(=O)OCC(NC(=O)C(Cc1ccccc1)NC(=O)OC(C)(C)C)C1OC(n2ccc(=O)[nH]c2=O)C(OC(C)=O)C1OC(C)=O (stereo not drawn)	2.76% (inactive)	–
Cc1cc(C)c(C2C3=C(Nc4c2c(C)nn4-c2ccccn2)c2ccccc2C3=O)c(C)c1 (stereo not drawn)	–	25.1 µM (active)
CN(C)S(=O)(=O)N1CCN(c2ccc([N+](=O)[O-])cc2)CC1	-14.7% (inactive)	–
COc1ccc(CNc2nc(-c3ccc(Cl)cc3)nn2S(=O)(=O)c2ccc(C)cc2)cc1	-7.22% (inactive)	–
O=C(CNC(=O)c1ccc(Cl)c(C(F)(F)F)c1)OC(C(=O)Nc1cc(C(F)(F)F)ccc1Cl)c1ccccc1 (stereo not drawn)	-21.2% (inactive)	–
Cc1cccc2nc(-c3ccc(Cl)s3)c(Nc3ccc4c(c3)OCCO4)n12	–	31.6 µM (active)
O=S(=O)(Nc1ccc2nc(-c3cccc(Cl)c3)oc2c1)c1ccccc1	-16.6% (inactive)	–
CCc1ccc(NC(=O)c2cc(S(=O)(=O)N3CCCC(C)C3)cn2C)cc1 (stereo not drawn)	2.88% (inactive)	–
COc1ccccc1OCCOc1ccc(/C=C2\C(=N)N3N=C(C)SC3=NC2=O)cc1	-14.5% (inactive)	–
CCOc1ccc(S(=O)(=O)NCCCn2ccnc2)cc1NC(C)=O	-4.83% (inactive)	–
CCc1ccc(-c2cc(C(=O)NN3CCN(C)CC3)c3ccccc3n2)cc1	-24.1% (inactive)	–
Oc1c(C(c2ccccc2Cl)N2CCOCC2)sc2nc(-c3ccco3)nn12 (stereo not drawn)	-16.6% (inactive)	–
Cn1cnnc1SCC(=O)Nc1ccc(N2CCOCC2)cc1	-6.09% (inactive)	–
Cc1nn2c(=O)cc(COC(=O)CNC(=O)c3ccc(F)cc3)nc2s1	-14.3% (inactive)	–
CC(O)CNCCOc1cccc(Oc2ccccc2)c1 (stereo not drawn)	–	3.55 µM (active)
COc1ccc(S(=O)(=O)Nc2ccc3cn[nH]c3c2)cc1[N+](=O)[O-]	-31.1% (inactive)	–
CCC(=O)c1ccc(OCC(=O)Nc2ccc(N3CCCCC3)cc2)cc1	-7.05% (inactive)	–
COC(C(=O)Nc1ccc(C(C)=O)cc1)c1ccccc1 (stereo not drawn)	-6.88% (inactive)	–
O=C(COc1ccccc1Cl)Nc1ccc2nc(SCC(=O)N3CCCC3)sc2c1	-12.6% (inactive)	–
CCN(CCCNC(=O)Cn1ncc2c([nH]c3ccccc32)c1=O)c1cccc(C)c1	-24.8% (inactive)	–

SMILES	activity change, negative = inhibition	Potency
CCN1CCN(Cc2c(O)ccc3oc(C)c(C(=O)Nc4ccc(C)cc4C)c23)CC1	-20.1% (inactive)	–
CCC(=O)Nc1nnc(S(=O)(=O)N2CCCc3ccccc32)s1	-17.7% (inactive)	–
CCCN(CCC)S(=O)(=O)c1ccc(C(=O)Nc2sc3c(c2C(=O)OC)CCN(CC)C3)cc1	-9.17% (inactive)	–
CCCN(C(=O)Cn1ncc2c([nH]c3ccc(C)cc32)c1=O)c1ccccc1C	-26.2% (inactive)	–
CCn1c(=O)cc(OCC(=O)Nc2cc(Cl)c(OC)cc2OC)c2ccccc21	7.74% (inactive)	–
CC(=NNC(=S)N1CCCCCC1)c1ccccn1	–	11.2 µM (active)
CC1CN(C(=O)N2CCC(C(=O)NCc3ccco3)CC2)c2cc(Cl)ccc2O1 (stereo not drawn)	-20.1% (inactive)	–
COc1ccc(S(=O)(=O)Nc2ccccc2C(=O)N2CCCC2)cc1C	-9.89% (inactive)	–
CCOC(=O)c1cc2c(=O)n3ccccc3nc2n(CC2CCCO2)c1=NC(=O)c1ccc(C(C)(C)C)cc1 (stereo not drawn)	7.85% (inactive)	–
COc1ccc(S(=O)(=O)Nc2cc3c(C(=O)OC(C)C)c(C)oc3c3ccccc23)cc1	-4.58% (inactive)	–
Cc1ccc(C)c2c1cc(C)c1nnc(SCC(=O)Nc3cccc(C(=O)O)c3)n12	–	12.6 µM (active)
CC(NS(=O)(=O)c1ccccc1)c1n[nH]c(=S)n1-c1ccccc1 (stereo not drawn)	–	25.1 µM (active)
Cc1cc(C)n(CC(O)COc2ccc(C(C)(C)C)cc2)n1 (stereo not drawn)	–	79.4 µM (active)
Cc1ccc(CN(C(=O)COc2ccc(Cl)cc2C)C2CCS(=O)(=O)C2)o1 (stereo not drawn)	–	11.2 µM (active)
COc1ccc(-c2nnc(SCC(=O)c3ccco3)n2-c2ccccc2)cc1	–	56.2 µM (active)
COc1cnc(-c2ccccn2)nc1Oc1ccc(C(C)(C)C)cc1	–	31.6 µM (active)
CC(C)C(=O)Nc1nc2c(s1)CC(C(C)(C)C)CC2 (stereo not drawn)	4.64% (inactive)	–
CCOC(=O)c1ccc(N2C(=O)c3n[nH]c(C)c3C2c2ccc(O)c(OC)c2)cc1 (stereo not drawn)	-19.7% (inactive)	–
O=C(Nc1nnc(S(=O)(=O)N2CCCc3ccccc32)s1)c1cccc(F)c1	–	50.1 µM (active)
Cc1ccc(-c2cc(-c3coc4ccccc4c3=O)c3c(n2)-c2cc(Cl)ccc2OC3)cc1	-7.84% (inactive)	–
C=CCOc1cccc(C2NC(=O)c3ccccc3O2)c1 (stereo not drawn)	-17.8% (inactive)	–
Cc1ccc(NC(=S)NCCc2ccc(Cl)cc2)c(C)c1	-19.4% (inactive)	–
CCn1c(SCC(=O)NC2=NCCS2)nnc1C(C)NC(=O)c1ccccc1F (stereo not drawn)	0.714% (inactive)	–
Cc1ccc2nc(-c3ccc(O)cc3)c(Nc3ccc4c(c3)OCO4)n2c1	-18% (inactive)	–
CCc1ccc(S(=O)(=O)Nc2ccc(C)c(NS(C)(=O)=O)c2)cc1	8.31% (inactive)	–

SMILES	activity change, negative = inhibition	Potency
O=C(CN1C(=O)COc2ccc(S(=O)(=O)N3CCOCC3)cc21)N1CCN(c2cccc(Cl)c2)CC1	-21.2% (inactive)	–
CCC(=O)N1c2ccccc2CC1C(=O)N1CCN(c2ccccc2F)CC1 (stereo not drawn)	17.2% (inactive)	–
O=C(c1ccc(C(F)(F)F)cc1)N1CCC(c2nc(-c3ccc(S(=O)(=O)N4CCCC4)cc3)no2)CC1	-23.6% (inactive)	–
C/C=C/c1ccc(OCC(O)CN2CCCCCCC2)c(OC)c1 (stereo not drawn)	–	3.16 µM (active)
C#CCOCCOCCOCCNc1nc(N2CCN(C(=O)Cn3cc(CCO)nn3)CC2)nc(N2CCN(C(=O)[C@H](CCCCN)n3cc(CCCC)nn3)CC2)n1	-18.8% (inactive)	–
O=C(CC1Oc2ccccc2NC1=O)NCc1ccc(F)cc1 (stereo not drawn)	3.64% (inactive)	–
COc1ccc(CCNC(=O)COC(=O)c2ccc[nH]c2=O)cc1	–	31.6 µM (active)
COc1cc(C(=O)Nc2ccc(OCc3cc(=O)n4ccc(C)cc4n3)cc2)cc(OC)c1OC	-2.6% (inactive)	–
Cc1cc(NC(=O)CSc2nnc(-c3ccco3)n2N)no1	-18.8% (inactive)	–
COc1ccc(C(=O)N2CCC(c3nc4ccccc4o3)CC2)cc1	-8.61% (inactive)	–
O=C1CC(c2ccccc2)CC2=C1C(c1ccco1)n1nc(C(F)(F)F)nc1N2 (stereo not drawn)	-27.7% (inactive)	–
CCc1ccccc1N1C(=O)CN(S(=O)(=O)CC)CC1(C)C(=O)NC1CCCCC1 (stereo not drawn)	-4.62% (inactive)	–
COc1ccc(CCNC(=O)COC(=O)c2cc(=O)c3ccccc3o2)cc1	5.23% (inactive)	–
COc1ccc(-c2noc(CCC(=O)N(C)c3ccccc3C)n2)cc1	-3.42% (inactive)	–
CCc1c(C)nc(N2CCN(Cc3ccccc3)CC2)[nH]c1=O	-6.58% (inactive)	–
COc1ccc(NC(=O)c2cc3cc(C)ccc3n2C)cc1	-2.32% (inactive)	–
COc1ccccc1-n1ccnc1SCC(=O)NC(C)(C)C	-6.01% (inactive)	–
CC(=O)Nc1ccc(NC(=O)c2cc3sccc3n2Cc2ccc(F)cc2)cc1	-17.8% (inactive)	–
c1ccc(-c2nnc3n2NC(c2ccc4c(c2)OCO4)S3)cc1 (stereo not drawn)	–	22.4 µM (active)
COc1ccc(Cc2nnc(SC)[nH]c2=O)cc1	-2.11% (inactive)	–
CCN(Cc1ccccc1)S(=O)(=O)c1ccc2c(c1)CCCN2C(C)=O	-0.968% (inactive)	–
COc1ccccc1NC(=O)c1ccc2nc(N3C(=O)CCC3=O)sc2c1	-18% (inactive)	–
CCc1nc2c(cnn2-c2ccc(C)cc2)c(=O)n1-c1ccc(C)cc1	-8% (inactive)	–
